Experimental data: publication PMC7826789 (International Journal of Molecular Sciences, 2021)

These molecules were tested on KDR.

Q: For `COc1cc2nccc(Nc3ccc(OCc4ccc(NC(C)=O)cc4)cc3)c2cc1OC` [GW440135], which Kinases covered is on record?
A: KDR

Q: How did the Kinases covered turn out when `Cl.O=C(Nc1ccc(Oc2ccc3[nH]c(NC(=O)c4ccccc4)nc3c2)cc1)Nc1cc(C(F)(F)F)ccc1F` [GW709042A] was run?
A: KDR

Q: How did the Kinases covered turn out when `Cn1ccc2ncnc(Oc3ccc(NC(=O)Nc4ccccc4)cc3)c21` [TPKI-69] was run?
A: KDR

Q: Which Kinases covered does the source give for `Nc1ncnc2occ(-c3ccc(NC(=O)Nc4cc(C(F)(F)F)ccc4F)cc3)c12` [GW770249X] here?
A: KDR

Q: How did the Kinases covered turn out when `COC(=O)Nc1nc2ccc(Oc3ccc(NC(=O)Nc4cc(C(F)(F)F)ccc4F)cc3)cc2s1.Cl` [GW693917A] was run?
A: KDR

Q: `Cl.O=C(Nc1ccc(Oc2ccc3[nH]c(NC(=O)c4ccco4)nc3c2)cc1)Nc1cc(C(F)(F)F)ccc1F` [GW683134A] was tested. Which Kinases covered did it give?
A: KDR

Q: How did the Kinases covered turn out when `CN1CCN(C(=O)c2ccc(NC(=O)Nc3ccc(N(C)c4ccnc(Nc5ccc(CS(C)(=O)=O)cc5)n4)cc3)cc2)CC1.Cl` [GW830263A] was run?
A: KDR

These molecules were tested on KIT.

Q: For `Nc1n[nH]c2ncc(-c3ccccc3)cc12` [SB-517081], which Kinases covered is on record?
A: KIT

Q: For `C/C(Nc1ccc(S(N)(=O)=O)cc1)=C1/C(=O)Nc2ccccc21` [GW335962X], which Kinases covered is on record?
A: KIT

Q: With `CCS(=O)(=O)c1ccc(OC)c(Nc2ncc(-c3cccc(F)c3)o2)c1` [GW621970X] as the molecule, how does the Kinases covered read?
A: KIT

Q: With `COc1cc2nccc(Nc3ccc(OCc4ccc(NC(C)=O)cc4)cc3)c2cc1OC` [GW440135] as the molecule, how does the Kinases covered read?
A: KIT

Q: For `Cn1ccc2ncnc(Oc3ccc(NC(=O)Nc4ccccc4)cc3)c21` [TPKI-69], which Kinases covered is on record?
A: KIT

Q: With `Nc1ncnc2occ(-c3ccc(NC(=O)Nc4cc(C(F)(F)F)ccc4F)cc3)c12` [GW770249X] as the molecule, how does the Kinases covered read?
A: KIT

Q: Which Kinases covered does the source give for `CCS(=O)(=O)c1ccc(OC)c(Nc2ncc(-c3cccc(OC)c3)o2)c1` [GW580509X] here?
A: KIT

Q: Which Kinases covered does the source give for `O=C(Nc1ccccc1)Nc1cccc(Oc2ccc3nccn3n2)c1` [TPKI-39] here?
A: KIT

Q: For `Cl.O=C(Nc1ccc(Oc2ccc3[nH]c(NC(=O)c4ccco4)nc3c2)cc1)Nc1cc(C(F)(F)F)ccc1F` [GW683134A], which Kinases covered is on record?
A: KIT

These molecules were tested on LRRK2.

Q: `CNc1nc(Nc2ccc(C(=O)N3CCOCC3)cc2OC)ncc1Cl` [HG-10-102-01] was tested. Which Kinases covered did it give?
A: LRRK2

Q: `CNc1nc(Nc2ccc(C(=O)N3CCOCC3)cc2OC)nc2[nH]cc(Cl)c12` [JH-II-127] was tested. Which Kinases covered did it give?
A: LRRK2

Q: With `O=C(Nc1cccnc1)c1cc(-c2ccnc(F)c2)ccc1OCc1ccccc1` [GSK2578215] as the molecule, how does the Kinases covered read?
A: LRRK2

Q: Which Kinases covered does the source give for `C[C@@H]1CCNC(=O)c2cc3ccc(C(=O)Nc4nc5ccccc5n4CCCN(C)C)cc3n21` [BI00645435] here?
A: LRRK2

Each molecule was assayed on MAP2K5.

Q: For `COc1cc2ncn(-c3cc(OCC4CCCO4)c(C(N)=O)s3)c2cc1OC` (stereo not drawn) [GSK204607], which Kinases covered is on record?
A: MAP2K5

Q: Which Kinases covered does the source give for `COc1cc2nccc(Nc3ccc(OCc4ccc(NC(C)=O)cc4)cc3)c2cc1OC` [GW440135] here?
A: MAP2K5

Q: Which Kinases covered does the source give for `Cc1ccc(C(=O)Nc2ccc(Nc3ccnc4cc(-c5ccccn5)ccc34)cc2O)cc1` [GW440146] here?
A: MAP2K5

Q: `COc1cc(Nc2nccc(N3CCC(NC(=O)Nc4cc(C)ccc4C)C3)n2)cc(OC)c1OC` (stereo not drawn) [GSK1379762] was tested. Which Kinases covered did it give?
A: MAP2K5

These molecules were tested on MAPK10.

Q: `CCc1nc(-c2cccc(C)c2)c(-c2ccncc2)s1` [TPKI-106] was tested. Which Kinases covered did it give?
A: MAPK10

Q: For `O=C(O)/C=C/C(=O)O.OCCCNc1nccc(-c2c(-c3ccc(F)cc3)nn3cc(C(F)(F)F)ccc23)n1` [GW569293E], which Kinases covered is on record?
A: MAPK10

Q: How did the Kinases covered turn out when `Nc1nccc(-c2c(-c3ccc(F)cc3)ncn2C2CCN(Cc3ccccc3)CC2)n1` [SB-219980] was run?
A: MAPK10

Q: For `CCC(=O)c1c(-c2ccccc2)c2cc(Cl)ccc2c(=O)n1Cc1cc(S(C)(=O)=O)n(CC(N)=O)n1` [TPKI-105], which Kinases covered is on record?
A: MAPK10

Q: Which Kinases covered does the source give for `Fc1ccc(-c2nn3ccccc3c2-c2ccncc2)cc1` [GW434756X] here?
A: MAPK10

Q: `COC(=O)c1c(-c2ccccc2)c2cc(Br)ccc2c(=O)n1Cc1ccc(S(C)(=O)=O)cc1` [TPKI-100] was tested. Which Kinases covered did it give?
A: MAPK10
